Source: the supplement of paper PMC7724964

Target: T1, DOK3 213-322 IRS (domain begin residue: 213, domain end residue: 322), Q7L591
T1 chain: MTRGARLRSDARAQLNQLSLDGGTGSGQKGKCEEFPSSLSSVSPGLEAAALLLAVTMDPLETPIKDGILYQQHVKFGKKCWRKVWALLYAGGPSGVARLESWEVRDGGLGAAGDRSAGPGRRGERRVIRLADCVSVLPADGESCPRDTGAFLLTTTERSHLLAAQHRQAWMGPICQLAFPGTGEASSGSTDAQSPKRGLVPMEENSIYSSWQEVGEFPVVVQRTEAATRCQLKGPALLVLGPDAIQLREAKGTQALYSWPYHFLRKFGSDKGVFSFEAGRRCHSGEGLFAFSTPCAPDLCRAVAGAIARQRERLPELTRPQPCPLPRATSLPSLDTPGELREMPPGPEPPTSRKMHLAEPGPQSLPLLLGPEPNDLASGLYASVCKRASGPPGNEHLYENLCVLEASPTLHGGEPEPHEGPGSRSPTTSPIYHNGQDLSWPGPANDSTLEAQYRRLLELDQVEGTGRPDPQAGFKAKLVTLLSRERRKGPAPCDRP
Assay: phage ELISA signal ratio (GST-PRM binding over GST background); higher = stronger binding of peptide-phage to the PRM
How it was run: (§1)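 Human peptide recognition domains were expressed in 96-well plates as fusions to the C-terminus of glutathione S-transferase (GST) and selected against an M13 phage library displaying randomized hexadecapeptides, cysteine-free and glycine-flanked, on the gene-8 major coat protein. Five selection rounds were run, and approximately 48 individual clones from rounds 4 and 5 were tested by phage ELISA. Each value is the ELISA signal on the GST-domain fusion divided by the signal on GST alone. Positive clones were sequenced.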

Binder	phage ELISA signal ratio
GHNEIMTIQQHATWLY	5.54
VWEEVMTMEQWQWHNF	5.77
EYKTMPWEEIMMPYNY	3.85
WEWSQEIWLPPHMMVD	12.3
NQLRFNPQWTVPNFRN	3.31

Target: T2, DOK1 151-256 IRS (domain begin residue: 151, domain end residue: 256), Q99704
T2 chain: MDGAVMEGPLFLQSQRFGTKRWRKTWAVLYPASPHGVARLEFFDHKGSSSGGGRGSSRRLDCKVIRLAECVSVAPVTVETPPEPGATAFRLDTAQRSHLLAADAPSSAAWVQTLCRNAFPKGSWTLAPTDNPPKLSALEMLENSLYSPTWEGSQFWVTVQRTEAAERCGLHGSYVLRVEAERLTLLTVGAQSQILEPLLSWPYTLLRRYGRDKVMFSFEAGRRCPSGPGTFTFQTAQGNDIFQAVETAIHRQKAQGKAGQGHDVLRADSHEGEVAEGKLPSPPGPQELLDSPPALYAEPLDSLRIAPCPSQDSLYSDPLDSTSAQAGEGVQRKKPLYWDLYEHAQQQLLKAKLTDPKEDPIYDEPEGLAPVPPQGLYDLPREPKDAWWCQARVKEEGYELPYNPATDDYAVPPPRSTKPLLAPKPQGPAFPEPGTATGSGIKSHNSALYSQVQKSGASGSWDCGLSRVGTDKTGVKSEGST
Assay: as above
How it was run: as §1

Binder	phage ELISA signal ratio
PGEMQESNWLWKFVDW	29.1
QWMGLSVEQFAMNPWY	17.7
ADQWVWHYIMEMEQVR	33
VDDGDWVWVHVSQQFM	31.2
DLQWKWVYWHDLDDGE	22.6
VWDLDTSADYLWVWMG	19.3
EWFMDASGYWNNLQVS	7.98
YDQTGWAWVHEMQDMV	8.33
DEWMLNETWIDYQELH	20
EPWVDWSESMWAWVNT	17.6
DWEAWHHNVDFAWGWV	9.3
DWVWSDVGGHVPQVWD	25
DNHWIWKEVNPMFMKD	30.4
QMVWHYPWEATDTHGW	33.5
DWPNYPANSWKYVTWA	10.2
WSEVWWTDLEGAMFWV	16.2
MPWPMWEQYQQHMQWV	19.7
DTKWNIVHWDWDTWVH	16.4
WVWHDMHLSAPFQHQE	3.72
WNEWNEKEMLWESVEG	37.8
WVTWDNSSLKWIDETY	28

target: DOK4 130-237 IRS (domain begin residue: 130, domain end residue: 237), Q8TEW6; assay: as above
Sequence (Q8TEW6 whole entry): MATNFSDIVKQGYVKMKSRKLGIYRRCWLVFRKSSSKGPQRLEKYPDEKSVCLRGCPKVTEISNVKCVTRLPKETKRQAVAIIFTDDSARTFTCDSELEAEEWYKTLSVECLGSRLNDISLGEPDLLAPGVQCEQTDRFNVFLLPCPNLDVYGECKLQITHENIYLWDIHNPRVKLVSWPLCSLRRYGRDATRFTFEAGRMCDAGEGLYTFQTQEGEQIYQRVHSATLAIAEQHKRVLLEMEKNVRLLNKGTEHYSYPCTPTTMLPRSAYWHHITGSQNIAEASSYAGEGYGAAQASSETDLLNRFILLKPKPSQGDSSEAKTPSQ
How it was run: as §1

Binder	phage ELISA signal ratio
PEQMEYWTWSPLHVSQ	13.1
YELSWTHTPWSHFIAT	6.86
IEWTHTNWEWNKMETQ	11.9
MWEWTDNPSYTIPGQQ	7.86
YETPEPQWLWVMNPIH	14.6
QWMDLNDLQWTYNPWY	11.2
EHLRPEMDWTYVWWEH	4.35
WPEGIKYTWVKEHETE	8.42
GWDDQIWTWSPMYMPV	19
VIWTWNPMAGMEAWNI	5.11
FEWTSSPVWSDHQEHN	11.5
DDMIWQWQMNPIWMMD	11.5

Target: T3, DOK2 146-252 IRS (domain begin residue: 146, domain end residue: 252), O60496
T3 chain: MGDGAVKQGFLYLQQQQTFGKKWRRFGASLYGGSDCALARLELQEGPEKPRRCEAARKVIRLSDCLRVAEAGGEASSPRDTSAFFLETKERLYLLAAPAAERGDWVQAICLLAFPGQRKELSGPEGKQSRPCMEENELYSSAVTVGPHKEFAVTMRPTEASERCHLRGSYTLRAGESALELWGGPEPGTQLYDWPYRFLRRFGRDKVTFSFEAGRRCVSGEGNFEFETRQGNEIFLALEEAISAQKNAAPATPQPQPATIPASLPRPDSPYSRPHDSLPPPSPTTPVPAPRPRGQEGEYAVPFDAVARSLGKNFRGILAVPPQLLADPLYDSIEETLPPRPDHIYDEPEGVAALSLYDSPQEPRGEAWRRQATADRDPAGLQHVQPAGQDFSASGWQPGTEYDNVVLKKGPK
Assay: as above
How it was run: as §1

Binder	phage ELISA signal ratio
EWVEWVSPWMVEHGDW	17.8
QFIVWENEYYEHWGGK	21.1
HLTGQEGDWIWHWLEN	10.4
EWMWMDNPGFHMTEAT	13.6
DLMVWYDNPYYHSEMI	9.37
DLDFMWWDNPVHETDL	16.8
VVNEQHGWKWMILEHE	20.7
TMAWEWIGNDVYVSHD	7.8
PYTWYENPLWVPSPME	15.2
DEWTWHFVEQPWHMAG	7.99
EQLWWSNPLWTEGIEE	16.1
DEWKWFDMVGTQTQTP	16.8

target: DEPDC6 20-129 DEP (domain begin residue: 20, domain end residue: 129); assay: as above
How it was run: as §1

Binder	phage ELISA signal ratio
MESAFQQVMLAYYQEL	21.9
MQMTFLDMMEQYRLME	33.8
EQQHDKFQMMMNIYKY	23
MYTFEEMWMHWKLVEM	23.6

target: DOK5 130-237 IRS (domain begin residue: 130, domain end residue: 237), Q9P104; assay: as above
How it was run: as §1

Binder	phage ELISA signal ratio
GVGWAKQIEWTVSPMM	3.95
DWVWTIPFEQVFSEVM	4.96

Target: T4, DOK7 105-219 IRS (domain begin residue: 105, domain end residue: 219), Q18PE1
T4 chain: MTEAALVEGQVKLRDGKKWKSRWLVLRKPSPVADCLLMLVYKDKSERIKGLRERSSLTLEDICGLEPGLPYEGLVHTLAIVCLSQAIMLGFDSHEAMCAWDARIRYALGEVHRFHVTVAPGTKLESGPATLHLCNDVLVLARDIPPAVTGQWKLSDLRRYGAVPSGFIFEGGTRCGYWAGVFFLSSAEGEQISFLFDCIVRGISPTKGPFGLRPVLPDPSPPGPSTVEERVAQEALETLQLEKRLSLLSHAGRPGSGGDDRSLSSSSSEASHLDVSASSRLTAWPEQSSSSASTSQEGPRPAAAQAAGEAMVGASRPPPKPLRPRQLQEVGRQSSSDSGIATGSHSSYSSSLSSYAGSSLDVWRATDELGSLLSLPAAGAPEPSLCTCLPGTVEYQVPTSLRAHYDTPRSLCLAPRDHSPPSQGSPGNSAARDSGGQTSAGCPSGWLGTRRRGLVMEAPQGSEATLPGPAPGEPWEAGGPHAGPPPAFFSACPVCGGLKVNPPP
Assay: as above
How it was run: as §1

Binder	phage ELISA signal ratio
FETTWVLENGWWLPQA	9.36
